Sampled rows, rich in hits. Any-hit rate of the full collection: about 6.5%.
Vaccinia Venus: vaccinia inhibition (Venus reporter); Vaccinia virus Venus reporter expression, fluorescence; AID 720580; 0.46% of 330,000 active; Potency, µM (doses to about 36.5 µM), for the others: at the highest dose activity change, negative = inhibition, most hits filed as inhibitors; calls by dose curve; tested in A549 cells; note: potency is the fitted concentration of half-maximal effect; nearly all actives have a fitted effect of over 30% in size
FMDV antiviral: blocks foot and mouth disease virus | FMDV antiviral cell-based qHTS | Potency, µM (series often up to 57.9 µM), inactives show at the highest dose activity change, negative = inhibition, usual class: inhibitors | 1.2% of 410,000 active | AID 1159524; calls by dose curve; tested in HEK293T cells; note: read-out not given here; potency is the fitted concentration of half-maximal effect; nearly all actives have a fitted effect of over 45% in size
MARV entry inh: inhibitors of Marburg virus binding or cell entry | Marburg virus pseudotyped entry inhibition, cell reporter | 1.8% of 300,000 active | Potency, µM (series often up to 37.8 µM), without a hit: at the highest dose activity change, negative = inhibition, actives largely listed as inhibitors; calls by dose curve; tested in HEK293 cells; note: potency is the fitted concentration of half-maximal effect
Lassa entry inh: blocks Lassa virus binding to or entry into cells. Lassa virus pseudotype entry inhibition, cell reporter. Potency, µM (highest dose often 37.9 µM), without a hit: top-dose activity change, negative = inhibition, usual class: inhibitors. 1.2% of 300,000 active; calls by dose curve; tested in HEK293 cells; note: potency is the fitted concentration of half-maximal effect; nearly all actives have a fitted effect of over 50% in size
VACV mCherry inh: inhibitors of vaccinia virus infection (mCherry reporter signal) | 0.63% of 310,000 active | Potency, µM (series often up to 36.5 µM), for inactives: top-dose activity change, negative = inhibition, most hits filed as inhibitors | Vaccinia virus mCherry reporter infection, fluorescence; calls by dose curve; tested in A549 cells; note: potency is the fitted concentration of half-maximal effect; nearly all actives have a fitted effect of over 35% in size
HCMV antiviral: blocks human cytomegalovirus replication; HFF cells, HCMV-luciferase reporter, 72 h; hits give low values; activity change, negative = inhibition, % at 57.5 µM; 4.5% of 410,000 active; AID 1259415; in the data active = activity change below about -60%; inconclusive = no clear call, values can overlap the other calls; inactive = above about -39%
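Two compound doses tested in HFFs infected with HCMV-luciferase, MOI 1 PFU/cell, 72 h at 37C. Lysate luminescence read with OneGlo; data normalized against buffer-only and 10uM Salinomycin inhibitor controls.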
* marks the source's active call; other numbers are inactive results; [ ] = remark or other dose. % is set by controls: 0 for no effect and ±100 for the full control effect.

What do the screens show for `COCCOCCOCCC(=O)N[C@@H]1C[C@@H]2CC[C@@]1(C)C2(C)C`?
MARV entry inh: -1%

How did O=C(CSc1nnc2ccccn12)NCc1ccc2c(c1)OCO2 do in these assays?
FMDV antiviral: 13%; HCMV antiviral: -79*

How did Cc1cc(Nc2cccc(Cl)c2)nc2ccc(NC(=O)Cc3ccc(Cl)cc3)cc12 do in these assays?
Vaccinia Venus: inconclusive; FMDV antiviral: -29%; Lassa entry inh: -21%[46.1 µM]; VACV mCherry inh: -26%; HCMV antiviral: -104*

Results for COc1ccc(C2=NC3(CCCCCC3)N(CC(=O)Nc3cccc(Cl)c3)C2=O)cc1 ?
Vaccinia Venus: -22%; FMDV antiviral: inconclusive; MARV entry inh: -26%[46.1 µM]; Lassa entry inh: inconclusive; VACV mCherry inh: -26%; HCMV antiviral: -91*

How did O=C1/C(=C/c2cccc([N+](=O)[O-])c2)CCc2ccccc21 do in these assays?
Vaccinia Venus: -8%; FMDV antiviral: -18%; MARV entry inh: inconclusive; Lassa entry inh: -18%; VACV mCherry inh: -15%; HCMV antiviral: -9

How did CC1CCN(C(=O)CCCOc2ccc(Cl)cc2)CC1 do in these assays?
Vaccinia Venus: -19%; FMDV antiviral: 21%; MARV entry inh: 2%; Lassa entry inh: -23%; VACV mCherry inh: -22%; HCMV antiviral: inconclusive

Results for COc1ccc(-c2noc(N(c3ccc(F)c(Cl)c3)c3nc(-c4ccc(OC)c(OC)c4)no3)n2)cc1OC ?
Vaccinia Venus: -5%; FMDV antiviral: 7%; MARV entry inh: 0%[46.1 µM]; Lassa entry inh: -19%[46.1 µM]; VACV mCherry inh: 0%; HCMV antiviral: -9

How did CC(C)Cn1c(N)c(C(=O)COC(=O)/C=C/c2ccccc2)c(=O)n(C)c1=O do in these assays?
Vaccinia Venus: -20%; FMDV antiviral: 16µM*; MARV entry inh: 10µM*; Lassa entry inh: inconclusive; VACV mCherry inh: inconclusive; HCMV antiviral: -76*

How did Cc1ccc(-c2nc3cc(Br)cnc3nc2-c2ccc(C)cc2)cc1 do in these assays?
Vaccinia Venus: 2%; FMDV antiviral: inconclusive; MARV entry inh: 3.2µM*; Lassa entry inh: inconclusive; VACV mCherry inh: 1%; HCMV antiviral: -37

How did CCNc1nc(NCC)n2c(SC(C(=O)Nc3cc(Cl)cc(Cl)c3)c3ccccc3)nnc2n1 (stereo not given) do in these assays?
Vaccinia Venus: 4%; FMDV antiviral: -1%; MARV entry inh: 21%; Lassa entry inh: -2%; VACV mCherry inh: -9%; HCMV antiviral: -101*

Results for CCCNC(=O)Nc1cccc(C(=O)OC)c1 ?
FMDV antiviral: 28%; HCMV antiviral: 13

How did CC(C)C(=O)N1CCN(c2ccc(NC(=O)c3ccc4c(c3)OCCO4)cc2Cl)CC1 do in these assays?
FMDV antiviral: 11µM*; MARV entry inh: 6.5µM*; Lassa entry inh: 26µM*; HCMV antiviral: -80*

Results for COc1ccc2c3c([nH]c2c1)[C@H](CO)N(C(=O)c1cccnc1)CC31CN(C(=O)c2cccnc2)C1 ?
HCMV antiviral: -2

How did CCOC(=O)c1c(C)[nH]c(C(=O)N/N=C\c2ccccc2O)c1C do in these assays?
Vaccinia Venus: inconclusive; FMDV antiviral: 12%; MARV entry inh: inconclusive; Lassa entry inh: 8.9µM*; VACV mCherry inh: inconclusive; HCMV antiviral: -100*

Results for COC(=O)C1=C(C)N(CC2CC2)C(=NCc2cccc(C(F)(F)F)c2)N[C@H]1c1ccccc1 ?
Vaccinia Venus: -25%; FMDV antiviral: inconclusive; VACV mCherry inh: inactive

How did O=C(/C=C/c1ccco1)Oc1cc(Br)cc(/C=N/NC(=O)c2ccccc2O)c1 do in these assays?
Vaccinia Venus: inconclusive; FMDV antiviral: inconclusive; MARV entry inh: inconclusive; Lassa entry inh: 11µM*; VACV mCherry inh: 2.8µM*; HCMV antiviral: -101*

Results for CSCCC(NS(=O)(=O)c1ccc(Cl)cc1)C(=O)OCC(=O)NC1CC1 (stereo not given) ?
Vaccinia Venus: -5%; FMDV antiviral: -1%; MARV entry inh: 0%; Lassa entry inh: 6%; VACV mCherry inh: -8%; HCMV antiviral: -20

How did COc1cc(CNCc2ccncc2)cc(Br)c1OCc1ccccc1F do in these assays?
FMDV antiviral: 32µM*; MARV entry inh: inconclusive; Lassa entry inh: inconclusive; HCMV antiviral: -90*
